Source: PubChem BioAssay AID1510 (The Scripps Research Institute Molecular Screening Center, 2009)
Out of some 220,000 compounds screened, about 570 (0.26%) were called active. The full list was thinned out, with actives kept by preference. Unmarked numbers belong to inactive results. Cut-off read from the data, not from the text of the source: active = inhibition above about 29%; inactive = the rest.

target: Sphingosine 1-phosphate receptor 4 (Homo sapiens) (UniProt O95977); assay: blockers of human S1P4 receptor – cell-based, primary screen (AID 1510); details: S1P4-expressing cells, antagonist mode, reporter read-out; at 4.98 µM; active compounds read high;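 note: 0% = wells stimulated with agonist and 100% = vehicle wells without agonist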
Sequence (O95977 whole entry, looked up): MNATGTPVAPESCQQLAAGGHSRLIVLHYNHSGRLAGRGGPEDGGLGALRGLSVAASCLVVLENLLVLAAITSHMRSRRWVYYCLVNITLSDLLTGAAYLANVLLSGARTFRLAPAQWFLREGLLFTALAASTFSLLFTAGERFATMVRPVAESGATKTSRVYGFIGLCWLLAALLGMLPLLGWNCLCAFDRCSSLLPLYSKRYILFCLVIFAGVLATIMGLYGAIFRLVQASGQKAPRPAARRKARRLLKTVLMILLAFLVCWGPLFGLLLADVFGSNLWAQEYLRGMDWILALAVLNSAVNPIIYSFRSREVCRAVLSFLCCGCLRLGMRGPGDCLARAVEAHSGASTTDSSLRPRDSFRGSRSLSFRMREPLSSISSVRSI

| SMILES | inhibition |
| --- | --- |
| Cc1ccc(-c2nn(CCC#N)cc2C(=O)O)cc1C | -15.8% |
| CN1CCN(Cc2ccc(OC(F)(F)F)cc2)CC1 | -5.02% |
| COP(=O)(NS(=O)(=O)c1ccccc1)OC | -0.89% |
| CN(C)CC1Oc2ccccc2OC1(O)c1ccccc1 (stereo not given) | 66% (active) |
| O=C(COC(=O)Cc1ccccc1)Nc1ccc(F)cc1 | -14% |
